Test results reported in the supplement of paper PMC13380429.
Structures can show the parent of a compound that is named as a salt. Unmarked numbers belong to inactive results.

System: Vero E6 infected with SARS-CoV-2
Test: inhibition of SARS-CoV-2 cytopathic effect; higher = more antiviral protection, active = above 15
Settings: 48 h

| Compound | inhibition of SARS-CoV-2 cytopathic effect (1 nM) [%] | inhibition of SARS-CoV-2 cytopathic effect (8.33 nM) [%] | inhibition of SARS-CoV-2 cytopathic effect (100 nM) [%] | inhibition of SARS-CoV-2 cytopathic effect (833.33 nM) [%] | inhibition of SARS-CoV-2 cytopathic effect (10000 nM) |
| --- | --- | --- | --- | --- | --- |
| COCCOc1ccc2c(c1)ncn2-c1ccc2cccc(N3CCC(N)CC3)c2n1 | -0.92 | 2.04 | 0.64 | 1.12 | -2.22% |
| Cc1ccc2c(Br)cc(Br)c(OC(=O)c3ccccc3)c2n1 [broxaldine] | 0.35 | 0.53 | 4.07 | 5.01 | 11.5% |
| CC(C)(S)C(=O)N[C@@H](CS)C(=O)O [bucillamine] | 0.66 | 4.25 | 5.04 | 3.9 | -4% |
| Cc1c(CN2CCN(C(=O)[C@H](C)O)CC2)sc2c(N3CCOCC3)nc(-c3cnc(N)nc3)nc12 | -0.71 | 0.05 | 0.57 | -5.06 | -12.7% |
| CNCCCC1(c2ccccc2)OC(C)(C)c2ccccc21 (stereo not given) [talopram] | -0.51 | -1.8 | 0.91 | -2.03 | -3.52% |
| COc1cc(C[C@@H](CO)[C@H](CO)Cc2ccc(O)c(OC)c2)ccc1O [secoisolariciresinol-(-)] | 1.65 | 5.68 | 0.9 | 0.53 | -4.27% |
| CC(C(=O)O)c1ccc(CC2CCCC2=O)cc1 (stereo not given) [loxoprofen] | 0.21 | 3.24 | 2.9 | 0.82 | 2.16% |
| CC(C)COc1ccc(CNC(=O)N(Cc2ccc(F)cc2)C2CCN(C)CC2)cc1 [pimavanserin] | -1.81 | -0.8 | 0.2 | -0.47 | 24% (active) |
| COc1nccc(-c2c(-c3ccc(F)cc3)ncn2C2CCNCC2)n1 | -7.74 | 0.83 | -2.49 | -2.73 | 7.05% |
| CCN(CCO)CCCC(C)Nc1ccnc2cc(Cl)ccc12 (stereo not given) [hydroxychloroquine] | -0.29 | 2.78 | -0.76 | 0 | -0.85% |
| CO[C@H]1[C@H](O)[C@@H](O)[C@@H](O)[C@H](O)[C@@H]1O [pinitol] | 0.84 | -0.26 | -2.68 | -0.47 | 1.55% |
| CC(=O)O[C@]1(C(C)=O)CC[C@H]2[C@@H]3CCC4=CC(=O)CC[C@]4(C)[C@H]3CC[C@@]21C [hydroxyprogesterone-acetate] | -3.23 | 0.18 | -2.75 | 0.45 | 10.9% |
| Cc1ncc(CN2CC=C(c3ccccc3)CC2)c(N)n1 | 0.67 | 0.52 | -0.09 | 0.15 | 0.43% |
| O=C(N[C@H]1CCN(C(=O)c2cc(C(F)(F)F)cc(C(F)(F)F)c2)[C@H](Cc2ccc(Cl)cc2)C1)c1ccnc2ccccc12 | -1.66 | -1.32 | 1.01 | 2.87 | 0.89% |
| C[C@H](N)Cc1c[nH]cn1 [alpha-methylhistamine-dihydrobromide-(S)-(+)] | -0.195 | -0.765 | 8.02 | 1.26 | 2.96% |
| CN1CCC(=C2c3ccccc3CCc3sccc32)CC1 [pizotifen] | 2.55 | -0.27 | 0.72 | 1.5 | -3.38% |
| CCCn1c(=O)c2[nH]cnc2n(-c2ccc(Cl)cc2)c1=O [arofylline] | -3.55 | -1.13 | 0.16 | -6.97 | -3.81% |
| CN(CC[C@@H](Oc1ccc(-c2ccccc2)cc1)c1ccc(F)cc1)CC(=O)O | 0.18 | 1.55 | 0.56 | 0.79 | 0.89% |
| CN[C@@H](C)[C@H]1[C@H](O)C[C@@]2(C)[C@@H]3CC[C@H]4C(C)(C)[C@@H](NC)CC[C@@]45C[C@@]35CC[C@]12C [cyclovirobuxin-D] | -0.38 | 2.73 | 3.9 | 2.48 | -7.38% |
| CC(C)NC[C@@H](C(=O)N1CCN(c2ncnc3c2[C@H](C)C[C@H]3O)CC1)c1ccc(Cl)cc1 | -0.34 | -0.39 | -0.29 | 2.69 | 1.98% |

| Compound | inhibition of SARS-CoV-2 cytopathic effect (1 nM) [%] | inhibition of SARS-CoV-2 cytopathic effect (8.33 nM) [%] | inhibition of SARS-CoV-2 cytopathic effect (100 nM) [%] | inhibition of SARS-CoV-2 cytopathic effect (833.33 nM) [%] | inhibition of SARS-CoV-2 cytopathic effect (10000 nM) |
| --- | --- | --- | --- | --- | --- |
| CCOC(=O)[C@@](C)(N)Cc1ccc(O)c(O)c1 [methyldopate] | 6.97 | 1.54 | -0.9 | 1.46 | 2.33% |
| CN1c2c([nH]c(N)nc2=O)NC[C@@H]1CNc1ccc(C(=O)N[C@@H](CCC(=O)O)C(=O)O)cc1 [metafolin] | 4.85 | 2.72 | 1.95 | 0.81 | 2.93% |
| O=C1NCCN1CCN1CCC(c2cn(-c3ccc(F)cc3)c3ccc(Cl)cc23)CC1 [sertindole] | -2.53 | -4.63 | -2.36 | -5.98 | -11.3% |
| CCCC(O)C(CC)CO (stereo not given) [2-ethyl-1,3-hexanediol] | 4.92 | 0.49 | 1.14 | 0.52 | 0.65% |
| N#Cc1c(O)c2c(-c3ccc(-c4ccccc4O)cc3)csc2[nH]c1=O | -1.57 | -3.91 | -1.86 | 0.75 | 3.92% |
| O=C(Nc1ccccc1Br)N[C@@H]1CCN(c2ccc(C(F)(F)F)cn2)C1 | 3.02 | 3.06 | 1.72 | 3.42 | 1.82% |
| O=C(O)C[C@H]1CC[C@H](c2ccc(NC(=O)c3nnc(Nc4ccc(F)c(F)c4)o3)cc2)CC1 | -0.14 | -0.74 | 0.13 | -2.59 | -0.04% |
| CC(=N)NCc1cccc(CN)c1 | 0.8 | -0.79 | -0.18 | 1.65 | 0.53% |
| O=P(O)(O)C(O)(Cn1ccnc1)P(=O)(O)O [zoledronic-acid] | -0.24 | 2.18 | 1.88 | 0.51 | -0.12% |
| COc1cc2nccc(Oc3ccc(NC(=O)NC4CC4)c(Cl)c3)c2cc1C(N)=O [lenvatinib] | -1.78 | -0.25 | -0.32 | -0.03 | 8.44% |
| O=C(O)C1(C(=O)O)CCC1.[NH2-].[NH2-].[Pt+2] [carboplatin] | 2.35 | 3.65 | 4.49 | 9.87 | 4.39% |
| CC1=C(C(=O)Nc2cc3cn[nH]c3cc2F)C(c2ccc(C(F)(F)F)cc2)CC(=O)N1 (stereo not given) | 1.8 | -1.07 | 1.5 | -0.29 | -5.1% |
| CC[N+](CC)(CC(=O)Nc1c(C)cccc1C)Cc1ccccc1 [denatonium-benzoate] | -0.9 | -3.36 | -2.46 | -1.56 | -0.4% |
| O=C(Nc1ccccc1)[C@]12C[C@H]1/C(=N\O)c1ccccc1O2 | 1.02 | 3.35 | -0.61 | -0.42 | 1.97% |
| O=C(O)c1ccc(-c2ccc3cc(O)c(C45CC6CC(CC(C6)C4)C5)cc3c2)cc1 | 5.35 | 1.59 | 3.64 | 3.49 | 5.63% |
| CC(C)C1=C2[C@H]3CC[C@@H]4[C@@]5(C)CC[C@H](OC(=O)CC(C)(C)C(=O)O)C(C)(C)[C@@H]5CC[C@@]4(C)[C@]3(C)CC[C@@]2([C@@H](O)CN(CCN(C)C)Cc2ccc(Cl)cc2)CC1=O | -0.51 | 1.17 | -0.05 | 0.73 | -1.86% |
| CCN(CC)CCNC(=O)c1cc(Cl)c(N)cc1OC [metoclopramide] | -0.44 | 0.96 | 0.31 | -0.29 | -1.37% |
| CONC(=N)c1ccc(-c2ccc(-c3ccc(C(=N)NOC)cc3)o2)cc1 [pafuramidine] | -0.94 | 1.16 | -0.24 | 0.72 | 2.7% |
| C[C@@H]1CCN(C(=O)CC#N)C[C@@H]1N(C)c1ncnc2[nH]ccc12 | -0.74 | 0.22 | -0.47 | -2.11 | -0.5% |
